For 23 molecules, outcome and Potency results are on record in PubChem BioAssay (Tox21).

“And” between values parts separate entries of the source, which are not always exact repeats. Equal entries are not always repeated. Results filed as inconclusive are left out. Where a structure was tested more than once in an assay, its records may differ in their call. The source made the active and inactive calls. Unless noted, calls follow the shape of the dose curve; as a rule, active = well fitted curve in the direction sought with a large enough effect in the repeat runs; inconclusive = weak or mixed curves; inactive = no such curve, though single readings can be large; an effect the other way counts as inactive or inconclusive.

The target in assay [1] is Estrogen receptor beta (Homo sapiens) (UniProt Q92731). Put plainly: qHTS assay to identify small molecule agonists of the estrogen receptor beta (ER-beta) signaling pathway (AID 1259377; active = well fitted activation curve with a large enough effect in the signal ratio in the repeat runs, not every such curve was filed as active; the % refers to the signal ratio). The procedure, abridged: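 Screening used GripTite ER-beta-UAS-bla cells held in 2% charcoal-stripped FBS medium. After overnight (16 hr) compound incubation at 37C, beta-lactamase activity was detected with a FRET substrate by fluorescence.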
On the technique in general: Quantitative high-throughput screening tests each substance at several concentrations.

For assay [2] the target is unchanged. Nature of the assay: qHTS assay to identify small molecule antagonists of the estrogen receptor beta (ER-beta) signaling pathway (AID 1259378; active = well fitted inhibition curve with a large enough effect in the signal ratio in the repeat runs, not every such curve was filed as active; the % refers to the signal ratio). Put shortly:
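Antagonist mode: compounds added to beta-lactamase reporter HEK293T ER-beta-UAS cells stimulated with E2 (1nM final), 16 hr at 37C. LiveBLAzer B/G FRET substrate, 2 hours room temperature, fluorescence read-out.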

Assay [3] in a line: qHTS assay to identify small molecule agonists of the androgen receptor (AR) signaling pathway in the presence of an antagonist - cell viability counter screen (AID 1259379). Also: nearly all actives have a fitted effect of over 25% in size. Also: potency is read from the fitted curve at half-maximal effect. Put shortly:
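Seed MDA-kb2 at 3,000 cells/well; incubate 5 hr, 37C, 0% CO2. Add nilutamide to 3.0uM final, then pin compounds at 15 concentrations. Incubate 16 hr. Add CellTiter-Fluor at 15 hr, read fluorescence after 1 hr.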

Assay [4] in a line: qHTS assay to identify small molecule agonists of the estrogen receptor beta (ER-beta) signaling pathway - cell viability counter screen (AID 1259380). Also: nearly all actives have a fitted effect of over 30% in size. Also: potency is read from the fitted curve at half-maximal effect. The procedure, abridged:
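CellTiter-Glo read, 30 min RT, same wells as bla assay; cells ER-beta-UAS-bla HEK293T; 16 hr compound, 37C; medium 2% charcoal-stripped FBS.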

Assay [5] concerns the target Androgen receptor (Homo sapiens) (UniProt P10275). Nature of the assay: qHTS assay to identify small molecule agonists of the androgen receptor (AR) signaling pathway in the presence of an antagonist (AID 1259381; calls by dose curve; also: nearly all actives have a fitted effect of over 15% in size). Put shortly:
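Test compounds at 15 concentrations were incubated for 16hr with MDA-kb2 reporter cells in presence of 3.0uM nilutamide (final). Signal: ONE-Glo luciferase luminescence.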

Assay [6] can be described thus: qHTS assay to identify small molecule antagonists of the estrogen receptor beta (ER-beta) signaling pathway - cell viability counter screen (AID 1259382). Also: nearly all actives have a fitted effect of over 55% in size. Also: potency is read from the fitted curve at half-maximal effect. The procedure, abridged: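 In this multiplexed counter screen, cells were seeded at 2,000 per well in medium with 2% charcoal-stripped FBS and incubated 6 hr before compound and 1nM final E2 were added. Sixteen hours later, ATP-based luminescence reported viability.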

For assay [7], the target named is Estrogen receptor (Homo sapiens) (UniProt P03372). Nature of the assay: qHTS assay to identify small molecule agonists of the estrogen receptor alpha (ER-alpha) signaling pathway in the presence of an antagonist (AID 1259383; calls by dose curve; also: top concentration of the series differs between compounds; nearly all actives have a fitted effect of over 15% in size). The procedure, abridged:
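Stably transfected VM7Luc4E2 reporter cells, kept 5 days in charcoal-stripped serum, received ICI-182,780 at 10.0nM final before compound addition. Following 22hr incubation at 37C and 5% CO2, luciferase signal was read by luminescence.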

The nature of assay [8]: qHTS assay to identify small molecule agonists or antagonists of the thyroid stimulating hormone receptor (TSHR) signaling pathway - wild type cell line counter screen (AID 1259384; calls by dose curve). Put shortly: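 Counter screen in untransfected Hek293: compounds (15-point titration, triplicate) plus phosphodiesterase inhibitor Ro20-1724 added after 18 h plating; 30 min RT. Intracellular cAMP via competitive d2/cryptate immunoassay, 1 h incubation.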

Assay [9] can be described thus: qHTS assay to identify small molecule agonists of the estrogen receptor alpha (ER-alpha) signaling pathway in the presence of an antagonist - cell viability counter screen (AID 1259386).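 Also: cells exposed to compounds for 22 h at 37 °C before the viability read; nearly all actives have a fitted effect of over 30% in size.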 Also: potency is read from the fitted curve at half-maximal effect. Put shortly: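 Viability counter screen using VM7Luc4E2 (full-length ER-alpha, four ERE-luciferase). The cells were treated with compounds alongside ICI-182,780 10.0nM for 22hr, and live-cell protease fluorescence was quantified with CellTiter-Fluor.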

In assay [10] the target is Thyrotropin receptor (Homo sapiens) (UniProt P16473). Nature of the assay: qHTS assay to identify small molecule antagonists of the thyroid stimulating hormone receptor (TSHR) signaling pathway (AID 1259385; calls by dose curve; also: nearly all actives have a fitted effect of over 20% in size; also: potency is read from the fitted curve at half-maximal effect). The procedure, abridged:
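Antagonist mode: compound-treated TSHR-expressing HEK293 cells were stimulated with 1.5 ng/mL TSH (final) in presence of Ro20-1724 for 30 min at RT. HTRF cAMP detection after 1 h; each compound tested at 15 concentrations, triplicate.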

Androgen receptor (Homo sapiens), sequence (P10275 whole entry, looked up): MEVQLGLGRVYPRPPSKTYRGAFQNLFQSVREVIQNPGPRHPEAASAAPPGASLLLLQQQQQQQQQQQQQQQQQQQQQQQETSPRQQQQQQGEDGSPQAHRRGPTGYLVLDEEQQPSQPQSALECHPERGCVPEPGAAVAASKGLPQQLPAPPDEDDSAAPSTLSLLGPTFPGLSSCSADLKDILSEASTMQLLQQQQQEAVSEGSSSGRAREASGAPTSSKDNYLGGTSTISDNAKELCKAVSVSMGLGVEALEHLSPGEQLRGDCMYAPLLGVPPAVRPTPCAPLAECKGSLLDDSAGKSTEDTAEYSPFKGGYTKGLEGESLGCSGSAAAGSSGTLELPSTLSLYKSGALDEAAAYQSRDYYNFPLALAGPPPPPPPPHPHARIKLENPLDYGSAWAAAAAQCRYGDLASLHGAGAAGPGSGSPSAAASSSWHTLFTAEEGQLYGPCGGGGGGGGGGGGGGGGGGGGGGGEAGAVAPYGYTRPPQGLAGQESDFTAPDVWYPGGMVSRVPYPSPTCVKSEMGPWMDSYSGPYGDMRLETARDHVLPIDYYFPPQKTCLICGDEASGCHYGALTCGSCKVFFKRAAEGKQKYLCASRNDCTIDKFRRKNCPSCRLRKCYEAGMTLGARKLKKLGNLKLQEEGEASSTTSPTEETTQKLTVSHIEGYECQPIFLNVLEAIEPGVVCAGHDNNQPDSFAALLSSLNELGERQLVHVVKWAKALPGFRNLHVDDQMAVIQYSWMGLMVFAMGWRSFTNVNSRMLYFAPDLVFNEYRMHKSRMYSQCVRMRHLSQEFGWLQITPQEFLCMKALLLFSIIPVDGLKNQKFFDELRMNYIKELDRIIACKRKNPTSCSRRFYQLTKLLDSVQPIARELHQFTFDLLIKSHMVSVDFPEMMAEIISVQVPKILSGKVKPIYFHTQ
Thyrotropin receptor (Homo sapiens), sequence (P16473 whole entry, looked up): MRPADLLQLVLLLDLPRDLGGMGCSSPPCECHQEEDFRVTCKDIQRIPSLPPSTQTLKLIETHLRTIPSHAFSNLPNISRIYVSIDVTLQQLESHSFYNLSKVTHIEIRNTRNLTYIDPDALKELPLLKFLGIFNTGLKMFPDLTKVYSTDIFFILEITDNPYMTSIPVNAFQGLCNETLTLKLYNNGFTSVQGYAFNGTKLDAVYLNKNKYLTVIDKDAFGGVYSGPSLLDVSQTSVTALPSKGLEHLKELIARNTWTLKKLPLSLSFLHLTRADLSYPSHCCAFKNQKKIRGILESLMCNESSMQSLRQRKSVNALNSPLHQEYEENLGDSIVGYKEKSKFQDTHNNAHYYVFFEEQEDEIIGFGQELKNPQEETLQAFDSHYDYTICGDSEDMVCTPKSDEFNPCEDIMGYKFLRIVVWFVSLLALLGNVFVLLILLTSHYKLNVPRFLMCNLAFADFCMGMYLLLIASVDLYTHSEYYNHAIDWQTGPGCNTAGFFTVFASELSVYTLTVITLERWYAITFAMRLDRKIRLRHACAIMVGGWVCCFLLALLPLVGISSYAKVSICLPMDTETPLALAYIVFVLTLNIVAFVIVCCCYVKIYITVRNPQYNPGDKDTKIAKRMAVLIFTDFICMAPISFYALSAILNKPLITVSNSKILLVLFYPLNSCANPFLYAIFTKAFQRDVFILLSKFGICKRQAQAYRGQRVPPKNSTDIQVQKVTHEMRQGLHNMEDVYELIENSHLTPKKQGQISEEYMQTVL
Estrogen receptor (Homo sapiens), sequence (P03372 whole entry, looked up): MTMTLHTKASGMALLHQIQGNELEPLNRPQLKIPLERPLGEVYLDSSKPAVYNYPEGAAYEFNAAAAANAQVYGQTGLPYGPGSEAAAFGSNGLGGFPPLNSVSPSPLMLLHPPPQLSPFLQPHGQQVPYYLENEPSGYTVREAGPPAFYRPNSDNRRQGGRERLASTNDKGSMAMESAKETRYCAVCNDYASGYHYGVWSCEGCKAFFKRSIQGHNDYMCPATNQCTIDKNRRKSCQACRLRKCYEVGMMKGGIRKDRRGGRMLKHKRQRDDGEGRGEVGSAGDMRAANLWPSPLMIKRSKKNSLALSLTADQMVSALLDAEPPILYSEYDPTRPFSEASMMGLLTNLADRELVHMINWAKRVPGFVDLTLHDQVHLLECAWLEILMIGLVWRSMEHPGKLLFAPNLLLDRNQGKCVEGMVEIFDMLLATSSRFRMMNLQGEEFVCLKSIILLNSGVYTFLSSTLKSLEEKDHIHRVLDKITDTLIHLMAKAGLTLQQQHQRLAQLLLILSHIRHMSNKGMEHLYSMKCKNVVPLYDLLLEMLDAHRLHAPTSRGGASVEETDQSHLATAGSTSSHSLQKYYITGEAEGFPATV
Estrogen receptor beta (Homo sapiens), sequence (Q92731 whole entry, looked up): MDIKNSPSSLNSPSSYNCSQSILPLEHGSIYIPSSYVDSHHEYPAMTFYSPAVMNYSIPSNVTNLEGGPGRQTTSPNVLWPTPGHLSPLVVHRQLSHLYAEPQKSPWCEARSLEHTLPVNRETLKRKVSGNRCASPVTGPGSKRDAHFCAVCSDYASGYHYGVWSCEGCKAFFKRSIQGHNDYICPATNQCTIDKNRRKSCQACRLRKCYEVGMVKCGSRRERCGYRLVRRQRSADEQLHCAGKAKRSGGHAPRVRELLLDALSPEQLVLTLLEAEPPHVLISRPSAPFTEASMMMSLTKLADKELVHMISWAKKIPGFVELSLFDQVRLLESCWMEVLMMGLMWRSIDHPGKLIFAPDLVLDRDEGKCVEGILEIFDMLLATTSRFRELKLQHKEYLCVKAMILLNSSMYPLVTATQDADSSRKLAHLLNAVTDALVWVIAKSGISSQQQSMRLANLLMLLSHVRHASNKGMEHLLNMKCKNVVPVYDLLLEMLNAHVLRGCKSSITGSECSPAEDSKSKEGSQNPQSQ

For `C#CC(C)(CC)OC(=O)c1ccccc1C(=O)O` (stereo not given), the call in assay [1] was inactive. In addition, the Potency result in assay [2], in assay [3], in [4], in assay [5], in [6] and in assay [7] was “inactive” throughout. The Potency result in assay [8] and in assay [9] was “inactive” in each case.
Consider `Cc1ccnc2c1NC(=O)c1cccnc1N2C1CC1`, for which, in assay [1], the call was inactive. Further, the Potency result in assay [2], in assay [3], in assay [4], in [6], in assay [8] and in assay [10] was “inactive” each time. Moreover, in assay [9], the Potency result was “inactive”.
On to `Cc1cccc(O)c1C`, for which, in assay [1], the call was inactive. Moreover, the Potency result in assay [2], in assay [3], in assay [4], in [6], in [7] and in assay [8] was “inactive” in each case. Moreover, the Potency entry in [10] and in [9] was “inactive” throughout.
`c1ccc2n[nH]nc2c1`: in assay [1], the molecule was called inactive. The Potency result in assay [2], in [3], in [4], in assay [6], in [10] and in assay [9] was “inactive” in each case.
For `Cc1cccc([N+](=O)[O-])c1C(=O)O`, the result in [1] was inactive. Besides, the Potency result in assay [2], in [3], in assay [4], in assay [6], in assay [7] and in [10] was “inactive” in each case. In addition, the Potency entry in assay [9] is “inactive”.
In the case of `CCOc1ccccc1C(N)=O`, the molecule was called inactive in [1]. For the same molecule, the Potency result in assay [2], in assay [3], in assay [4], in assay [5], in assay [6] and in [7] was “inactive” throughout. The Potency entry in assay [10] and in [9] was “inactive” in each case.
For `CC(C)(C)c1ccc(O)c(C(C)(C)C)c1`, the molecule was called inactive in [1]. Besides, the Potency result in [2], in [3], in assay [7], in assay [8], in assay [10] and in assay [9] was “inactive” in each case. For the same molecule, the Potency in [4] is 48.4 µM (active) and 54.5 µM (active); in [6] it was 60.9 µM (active).
Consider `CC(C)CCOCc1ccccc1`, for which the molecule was called inactive in assay [1]. The Potency entry in assay [3], in assay [4], in [5], in [6], in assay [7] and in [8] was “inactive” in each case. Further, the Potency entry in assay [10] and in assay [9] was “inactive” each time.
Turning to `CCn1c2ccccc2c2cc(N)ccc21`, the call in assay [1] was inactive. Further, the Potency entry in assay [2], in [6], in assay [7], in assay [8], in assay [10] and in [9] was “inactive” in each case. Besides, the Potency in assay [4] was 17.1 µM (active) and 15.4 µM (active).
On to `CCCCCCC(O)CCCCCCCCCCC(=O)O` (stereo not given), for which the molecule was classed as inactive in assay [1]. For the same molecule, the Potency result in assay [2], in [3], in assay [10] and in assay [9] was “inactive” throughout. The Potency result in assay [4] is “inactive and 48.6 µM (active)”; in [6] it was “inactive and 30.6 µM (active)”.
`Cc1cc(OCCOCC[N+](C)(C)Cc2ccccc2)ccc1C(C)(C)CC(C)(C)C`: the result in assay [1] was inactive. For the same molecule, the Potency in assay [3] is 54.2 µM (active) and 29.8 µM (active); in assay [4], 27.1 µM (active) and 13.3 µM (active); in [6] it was 21.6 µM (active) and 13.3 µM (active). For the same molecule, the Potency result in assay [5], in [7], in [8] and in assay [10] was “inactive” in each case.
Consider `OCCN1CCNCC1`, for which, in assay [1], the outcome was inactive. The Potency result in assay [2], in [3], in [4], in assay [6], in assay [7] and in [8] was “inactive” each time. Further, the Potency entry in [10] and in assay [9] was “inactive” throughout.
For `CCCCN(CCO)CCCC`, the molecule was called inactive in [1]. The Potency result in [2], in assay [3], in [4], in assay [6], in [7] and in assay [8] was “inactive” each time. For the same molecule, the Potency entry in assay [10] and in assay [9] was “inactive” each time.
As to `C=CC(=O)OCCCCCCCC`, the result in assay [1] was inactive. For the same molecule, the Potency entry in assay [2], in [3], in [4], in assay [6], in assay [7] and in [8] was “inactive” throughout. The Potency entry in assay [10] and in assay [9] was “inactive” in each case.
For `NC(=Nc1ccccc1)Nc1ccccc1`, in assay [1], the outcome was inactive. Besides, the Potency result in assay [2], in [3], in [4], in assay [6], in assay [7] and in assay [8] was “inactive” throughout. Further, the Potency result in [10] and in [9] was “inactive” in each case.
Regarding `COC(=O)/C=C/c1ccccc1`, the call in assay [1] was inactive. For the same molecule, the Potency entry in [3], in [4], in assay [6], in [7], in assay [8] and in assay [10] was “inactive” in each case. Besides, the Potency entry in assay [9] is “inactive”.
As for `C=C(C)C1CC=C(C)C(OC(C)=O)C1` (stereo not given), in [1], the outcome was inactive. The Potency entry in assay [3], in assay [4], in assay [6], in [7], in [10] and in assay [9] was “inactive” throughout.
On to `CC(=O)N[C@@H](CS)C(=O)O`, for which the molecule was called inactive in assay [1]. Besides, the Potency entry in [3], in assay [4], in [6], in assay [7], in assay [8] and in assay [10] was “inactive” throughout. Besides, the Potency entry in [9] was “inactive”.
Turning to `CO[Si](OC)(OC)c1ccccc1`, the outcome in assay [1] was inactive. For the same molecule, the Potency entry in [3], in assay [4], in assay [6], in assay [7], in [10] and in [9] was “inactive” each time.
`O=C(O[C@@H]1Cc2c(O)cc(O)cc2O[C@@H]1c1cc(O)c(O)c(O)c1)c1cc(O)c(O)c(O)c1`: the outcome in [1] was inactive. The Potency is 54.6 µM (active) in assay [3]; 54.6 µM (active) and 46.8 µM (active) in [9]. Further, the Potency entry in assay [4], in assay [6] and in assay [7] was “inactive” each time.
Regarding `O=Cc1ccc(Cl)cc1`, in assay [1], the outcome was inactive. Also, the Potency result in assay [3], in [4], in assay [5], in assay [6], in assay [10] and in assay [9] was “inactive” throughout.
On to `CCN(CC)C(=S)SSC(=S)N(CC)CC`, for which the outcome in assay [1] was inactive. For the same molecule, the Potency result in [3], in [5], in [7], in assay [10] and in [9] was “inactive” in each case. The Potency in [4] was 222 nM (active) and 133 nM (active).
Regarding `Cc1ccc(S(=O)(=O)Oc2ccc(N=Nc3ccc(-c4ccc(N=Nc5c(O)ccc6cc(S(=O)(=O)O)cc(S(=O)(=O)O)c56)c(C)c4)cc3C)cc2)cc1`, in assay [1], the call was inactive. Moreover, the Potency is 24.4 µM (active) and 17.8 µM (active) in assay [3]; 61.4 µM (active) in assay [10]; 27.4 µM (active) and 11.2 µM (active) in [9]. The Potency result in assay [4], in assay [5], in assay [6] and in [8] was “inactive” throughout.
